According to publication PMC7862700, “An all-to-all approach to the identification of sequence-specific readers for epigenetic DNA modifications on cytosine”:

Columns and labels:
Test in all cases: DAPPL (digital affinity profiling via proximity ligation, sequencing); 10 mM Tris-HCl pH 7.5, 50 mM NaCl, 1 mM DTT, 4% glycerol, room temperature, 30 min; GST-TFs on glutathione beads, 16-mer random dsDNA library, 0.1% formaldehyde crosslink after washing; high values mean tight binding
FLI1 = target: T1, FLI1 (Homo sapiens, UniProt Q01543 1-452); details: protein: recombinant; tags: N-terminal GST; dsDNA, one strand shown
T1 sequence: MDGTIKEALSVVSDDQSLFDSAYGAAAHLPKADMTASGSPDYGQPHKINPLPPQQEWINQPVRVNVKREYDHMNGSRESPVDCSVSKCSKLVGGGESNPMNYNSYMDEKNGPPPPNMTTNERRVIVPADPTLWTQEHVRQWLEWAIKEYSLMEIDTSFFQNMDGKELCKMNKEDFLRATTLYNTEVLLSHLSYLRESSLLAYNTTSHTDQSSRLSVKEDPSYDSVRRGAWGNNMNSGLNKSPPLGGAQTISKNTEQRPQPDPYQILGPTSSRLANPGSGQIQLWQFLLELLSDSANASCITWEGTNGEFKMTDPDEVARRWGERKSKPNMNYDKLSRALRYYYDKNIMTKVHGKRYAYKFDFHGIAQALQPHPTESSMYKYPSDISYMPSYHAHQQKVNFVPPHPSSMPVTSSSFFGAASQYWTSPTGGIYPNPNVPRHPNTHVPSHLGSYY
In short: (§1)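 Human transcription factors fused to GST were expressed in yeast, captured on glutathione beads, given DNA barcodes and pooled with a GST-only negative control. Pools were incubated with 200 nmole of a 16-mer random double-stranded DNA library in Tris/NaCl/DTT/glycerol buffer at room temperature for 30 min. They were then washed, crosslinked with 0.1% formaldehyde, proximity-ligated (BsaI/T4 ligase, 1 h, 37 °C), PCR-amplified and sequenced on an Illumina NextSeq500. Binding signal is each 6-mer's read frequency for a factor divided by its frequency for the GST control.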

ELK1 = target: T2, ELK1 (Homo sapiens, UniProt P19419 1-428); details: protein: recombinant; tags: N-terminal GST; dsDNA, one strand shown
T2 sequence: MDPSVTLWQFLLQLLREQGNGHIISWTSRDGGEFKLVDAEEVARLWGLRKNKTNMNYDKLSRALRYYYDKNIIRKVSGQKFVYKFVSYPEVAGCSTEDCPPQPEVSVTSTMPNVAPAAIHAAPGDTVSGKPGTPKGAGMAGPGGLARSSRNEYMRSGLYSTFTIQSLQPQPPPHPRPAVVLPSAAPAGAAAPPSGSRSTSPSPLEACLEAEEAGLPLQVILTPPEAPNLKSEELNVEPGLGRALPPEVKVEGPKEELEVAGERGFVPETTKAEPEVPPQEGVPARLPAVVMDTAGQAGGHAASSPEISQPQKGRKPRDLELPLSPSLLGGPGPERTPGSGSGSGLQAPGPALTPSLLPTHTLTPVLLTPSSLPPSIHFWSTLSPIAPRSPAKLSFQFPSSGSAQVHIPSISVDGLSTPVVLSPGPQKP
In short: as §1

GABPA = target: T3, GABPA (Homo sapiens, UniProt Q06546 1-454); details: protein: recombinant; tags: N-terminal GST; dsDNA, one strand shown
T3 sequence: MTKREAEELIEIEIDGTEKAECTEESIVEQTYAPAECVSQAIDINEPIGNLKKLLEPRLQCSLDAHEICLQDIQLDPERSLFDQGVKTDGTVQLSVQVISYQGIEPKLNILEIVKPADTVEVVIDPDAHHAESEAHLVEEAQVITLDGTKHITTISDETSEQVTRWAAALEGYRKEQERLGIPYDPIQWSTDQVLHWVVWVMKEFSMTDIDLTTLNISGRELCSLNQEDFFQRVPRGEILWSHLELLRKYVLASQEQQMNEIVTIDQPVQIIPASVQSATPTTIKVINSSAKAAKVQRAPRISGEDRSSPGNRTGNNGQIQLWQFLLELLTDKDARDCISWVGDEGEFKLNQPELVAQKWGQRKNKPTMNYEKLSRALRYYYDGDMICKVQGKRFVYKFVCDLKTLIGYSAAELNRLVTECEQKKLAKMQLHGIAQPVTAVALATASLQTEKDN
In short: as §1

ERG = target: T4, ERG (Homo sapiens, UniProt P11308 1-479); details: protein: recombinant; tags: N-terminal GST; dsDNA, one strand shown
T4 sequence: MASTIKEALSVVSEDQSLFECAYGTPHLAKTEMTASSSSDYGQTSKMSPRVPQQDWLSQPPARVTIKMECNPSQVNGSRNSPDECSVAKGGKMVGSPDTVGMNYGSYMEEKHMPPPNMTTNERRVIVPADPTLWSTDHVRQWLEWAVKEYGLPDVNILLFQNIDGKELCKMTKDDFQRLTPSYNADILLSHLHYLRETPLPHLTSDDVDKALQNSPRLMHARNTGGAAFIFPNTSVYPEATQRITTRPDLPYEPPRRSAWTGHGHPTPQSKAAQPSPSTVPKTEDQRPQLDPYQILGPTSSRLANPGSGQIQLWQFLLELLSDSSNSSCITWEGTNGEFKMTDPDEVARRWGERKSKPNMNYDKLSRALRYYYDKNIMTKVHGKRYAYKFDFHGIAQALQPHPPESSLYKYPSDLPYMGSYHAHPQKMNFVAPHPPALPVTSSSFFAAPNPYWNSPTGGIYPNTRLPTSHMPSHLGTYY
In short: as §1

ELF1 = ELF1 (Homo sapiens, UniProt P32519 1-619); details: protein: recombinant; tags: N-terminal GST; dsDNA, one strand shown
In short: as §1

EHF = target: T5, EHF (Homo sapiens, UniProt Q9NZC4 1-300); details: protein: recombinant; tags: N-terminal GST; dsDNA, one strand shown
T5 sequence: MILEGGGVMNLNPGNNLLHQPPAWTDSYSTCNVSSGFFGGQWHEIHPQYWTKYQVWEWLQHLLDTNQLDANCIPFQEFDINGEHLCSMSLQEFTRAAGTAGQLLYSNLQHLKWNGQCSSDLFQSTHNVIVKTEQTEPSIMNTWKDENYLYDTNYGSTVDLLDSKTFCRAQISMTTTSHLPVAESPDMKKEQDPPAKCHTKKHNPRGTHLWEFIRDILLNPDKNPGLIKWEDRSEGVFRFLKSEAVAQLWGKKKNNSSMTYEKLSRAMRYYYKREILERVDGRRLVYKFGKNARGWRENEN
In short: as §1

SPI1 = SPI1 (Homo sapiens, UniProt P17947 1-270); details: protein: recombinant; tags: N-terminal GST; dsDNA, one strand shown
In short: as §1

SPIB = SPIB (Homo sapiens, UniProt Q01892 1-262); details: protein: recombinant; tags: N-terminal GST; dsDNA, one strand shown
In short: as §1

ELK3 = target: T6, ELK3 (Homo sapiens, UniProt P41970 1-407); details: protein: recombinant; tags: N-terminal GST; dsDNA, one strand shown
T6 sequence: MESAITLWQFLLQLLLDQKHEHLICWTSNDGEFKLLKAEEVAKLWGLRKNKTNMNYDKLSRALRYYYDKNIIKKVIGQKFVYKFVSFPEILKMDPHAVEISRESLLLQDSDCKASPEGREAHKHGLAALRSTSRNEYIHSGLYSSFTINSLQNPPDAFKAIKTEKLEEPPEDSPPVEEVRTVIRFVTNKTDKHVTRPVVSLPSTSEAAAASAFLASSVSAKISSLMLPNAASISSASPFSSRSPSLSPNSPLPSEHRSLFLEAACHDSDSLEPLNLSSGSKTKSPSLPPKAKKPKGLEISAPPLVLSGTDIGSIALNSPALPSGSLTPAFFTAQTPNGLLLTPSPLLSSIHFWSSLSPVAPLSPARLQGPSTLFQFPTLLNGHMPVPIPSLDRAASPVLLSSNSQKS
In short: as §1

FEV = target: T7, FEV (Homo sapiens, UniProt Q99581 1-238); details: protein: recombinant; tags: N-terminal GST; dsDNA, one strand shown
T7 sequence: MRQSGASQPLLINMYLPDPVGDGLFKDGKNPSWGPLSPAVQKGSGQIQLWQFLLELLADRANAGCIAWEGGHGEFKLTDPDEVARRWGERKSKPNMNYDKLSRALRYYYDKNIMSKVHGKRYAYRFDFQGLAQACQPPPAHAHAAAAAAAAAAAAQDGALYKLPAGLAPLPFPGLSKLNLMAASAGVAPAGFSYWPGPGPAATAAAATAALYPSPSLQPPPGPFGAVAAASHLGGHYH
In short: as §1

ETV5 = ETV5 (Homo sapiens, UniProt P41161 1-510); details: protein: recombinant; tags: N-terminal GST; dsDNA, one strand shown
In short: as §1

HSF1 = HSF1 (Homo sapiens, UniProt Q00613 1-529); details: protein: recombinant; tags: N-terminal GST; chain copies: 3; dsDNA, one strand shown
In short: as §1

SPIC = target: T8, SPIC (Homo sapiens, UniProt Q8N5J4 1-248); details: protein: recombinant; tags: N-terminal GST; dsDNA, one strand shown
T8 sequence: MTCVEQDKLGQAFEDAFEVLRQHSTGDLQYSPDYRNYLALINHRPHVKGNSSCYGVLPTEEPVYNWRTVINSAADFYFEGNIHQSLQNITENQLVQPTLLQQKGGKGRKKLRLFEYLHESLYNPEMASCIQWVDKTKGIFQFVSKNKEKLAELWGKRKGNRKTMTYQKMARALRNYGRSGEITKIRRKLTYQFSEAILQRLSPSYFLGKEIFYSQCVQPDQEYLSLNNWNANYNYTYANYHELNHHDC
In short: as §1

ELF4 = ELF4 (Homo sapiens, UniProt Q99607 1-663); details: protein: recombinant; tags: N-terminal GST; dsDNA, one strand shown
In short: as §1

ELK4 = target: T9, ELK4 (Homo sapiens, UniProt P28324-2 1-405); details: protein: recombinant; tags: N-terminal GST; dsDNA, one strand shown
T9 sequence: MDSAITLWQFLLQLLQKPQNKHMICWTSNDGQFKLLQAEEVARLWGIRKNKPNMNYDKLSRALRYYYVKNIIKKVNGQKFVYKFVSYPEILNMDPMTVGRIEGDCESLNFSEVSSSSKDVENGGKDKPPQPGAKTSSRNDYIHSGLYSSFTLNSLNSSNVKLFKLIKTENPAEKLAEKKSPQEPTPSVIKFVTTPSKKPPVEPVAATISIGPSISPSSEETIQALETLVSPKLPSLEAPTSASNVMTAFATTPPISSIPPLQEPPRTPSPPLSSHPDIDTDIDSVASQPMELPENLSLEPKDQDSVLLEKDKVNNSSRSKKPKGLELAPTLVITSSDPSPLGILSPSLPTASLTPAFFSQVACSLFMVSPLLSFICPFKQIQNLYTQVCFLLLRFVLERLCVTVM
In short: as §1

ETV2 = target: T10, ETV2 (Homo sapiens, UniProt O00321 1-342); details: protein: recombinant; tags: N-terminal GST; dsDNA, one strand shown
T10 sequence: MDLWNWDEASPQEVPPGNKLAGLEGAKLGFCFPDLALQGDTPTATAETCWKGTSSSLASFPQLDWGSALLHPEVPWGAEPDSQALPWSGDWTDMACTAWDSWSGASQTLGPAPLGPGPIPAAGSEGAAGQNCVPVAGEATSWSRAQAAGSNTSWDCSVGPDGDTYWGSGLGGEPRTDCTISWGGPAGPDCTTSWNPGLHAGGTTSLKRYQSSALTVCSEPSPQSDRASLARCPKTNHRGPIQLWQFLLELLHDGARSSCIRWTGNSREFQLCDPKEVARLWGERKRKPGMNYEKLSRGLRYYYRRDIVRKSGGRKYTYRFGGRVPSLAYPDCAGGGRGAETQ
In short: as §1

ELF3 = target: T11, ELF3 (Homo sapiens, UniProt P78545 1-371); details: protein: recombinant; tags: N-terminal GST; dsDNA, one strand shown
T11 sequence: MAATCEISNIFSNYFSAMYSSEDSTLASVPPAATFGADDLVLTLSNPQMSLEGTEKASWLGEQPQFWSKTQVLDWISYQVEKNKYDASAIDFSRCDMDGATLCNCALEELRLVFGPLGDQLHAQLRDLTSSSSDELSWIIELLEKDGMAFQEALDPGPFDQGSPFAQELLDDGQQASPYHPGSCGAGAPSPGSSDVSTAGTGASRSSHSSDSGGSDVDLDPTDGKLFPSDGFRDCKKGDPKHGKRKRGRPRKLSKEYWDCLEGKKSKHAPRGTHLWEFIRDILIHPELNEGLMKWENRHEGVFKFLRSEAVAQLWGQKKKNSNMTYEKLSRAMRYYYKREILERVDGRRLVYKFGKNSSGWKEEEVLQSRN
In short: as §1

CRX = CRX (Homo sapiens, UniProt O43186 1-299); details: protein: recombinant; tags: N-terminal GST; dsDNA, one strand shown
In short: as §1

ETV1 = ETV1 (Homo sapiens, UniProt P50549 1-477); details: protein: recombinant; tags: N-terminal GST; dsDNA, one strand shown
In short: as §1

Chain of ELF1 (P32519 whole entry): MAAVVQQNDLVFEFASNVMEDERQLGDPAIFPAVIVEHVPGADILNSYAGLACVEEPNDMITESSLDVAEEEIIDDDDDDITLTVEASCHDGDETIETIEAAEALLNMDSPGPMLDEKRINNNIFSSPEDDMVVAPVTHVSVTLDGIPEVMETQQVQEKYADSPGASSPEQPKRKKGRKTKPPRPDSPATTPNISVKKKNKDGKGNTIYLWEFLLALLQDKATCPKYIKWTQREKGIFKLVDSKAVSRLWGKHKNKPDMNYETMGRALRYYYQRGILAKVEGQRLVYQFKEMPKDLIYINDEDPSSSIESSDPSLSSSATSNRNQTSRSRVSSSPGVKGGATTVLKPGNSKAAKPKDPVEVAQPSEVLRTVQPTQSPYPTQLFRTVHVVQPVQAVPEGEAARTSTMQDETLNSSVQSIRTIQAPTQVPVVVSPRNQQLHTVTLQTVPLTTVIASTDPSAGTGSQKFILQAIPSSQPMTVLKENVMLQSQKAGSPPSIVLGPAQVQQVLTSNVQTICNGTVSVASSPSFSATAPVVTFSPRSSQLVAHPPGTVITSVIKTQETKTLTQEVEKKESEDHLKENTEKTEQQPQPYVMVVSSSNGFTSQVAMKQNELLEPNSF
Chain of SPIB (Q01892 whole entry): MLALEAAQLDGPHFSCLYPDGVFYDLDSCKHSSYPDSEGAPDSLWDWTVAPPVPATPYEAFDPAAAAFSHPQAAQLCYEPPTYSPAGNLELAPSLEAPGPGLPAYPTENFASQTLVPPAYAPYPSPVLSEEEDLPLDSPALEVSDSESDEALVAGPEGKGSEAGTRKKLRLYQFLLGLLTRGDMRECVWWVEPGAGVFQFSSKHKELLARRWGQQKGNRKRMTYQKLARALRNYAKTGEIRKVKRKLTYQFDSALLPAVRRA
Chain of ETV1 (P50549 whole entry): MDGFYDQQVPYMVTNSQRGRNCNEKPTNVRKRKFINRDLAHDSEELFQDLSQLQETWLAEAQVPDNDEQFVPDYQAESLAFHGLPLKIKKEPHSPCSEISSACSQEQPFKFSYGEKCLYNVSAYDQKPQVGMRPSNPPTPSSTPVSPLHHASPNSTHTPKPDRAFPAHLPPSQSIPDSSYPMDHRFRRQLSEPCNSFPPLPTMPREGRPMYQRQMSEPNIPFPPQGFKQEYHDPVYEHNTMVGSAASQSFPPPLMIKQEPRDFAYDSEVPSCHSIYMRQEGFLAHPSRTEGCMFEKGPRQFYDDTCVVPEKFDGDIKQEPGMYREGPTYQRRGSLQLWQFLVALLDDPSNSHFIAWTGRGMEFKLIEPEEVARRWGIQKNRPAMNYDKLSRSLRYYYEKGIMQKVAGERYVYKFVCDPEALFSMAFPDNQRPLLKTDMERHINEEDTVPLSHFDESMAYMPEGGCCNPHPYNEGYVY
Chain of ETV5 (P41161 whole entry): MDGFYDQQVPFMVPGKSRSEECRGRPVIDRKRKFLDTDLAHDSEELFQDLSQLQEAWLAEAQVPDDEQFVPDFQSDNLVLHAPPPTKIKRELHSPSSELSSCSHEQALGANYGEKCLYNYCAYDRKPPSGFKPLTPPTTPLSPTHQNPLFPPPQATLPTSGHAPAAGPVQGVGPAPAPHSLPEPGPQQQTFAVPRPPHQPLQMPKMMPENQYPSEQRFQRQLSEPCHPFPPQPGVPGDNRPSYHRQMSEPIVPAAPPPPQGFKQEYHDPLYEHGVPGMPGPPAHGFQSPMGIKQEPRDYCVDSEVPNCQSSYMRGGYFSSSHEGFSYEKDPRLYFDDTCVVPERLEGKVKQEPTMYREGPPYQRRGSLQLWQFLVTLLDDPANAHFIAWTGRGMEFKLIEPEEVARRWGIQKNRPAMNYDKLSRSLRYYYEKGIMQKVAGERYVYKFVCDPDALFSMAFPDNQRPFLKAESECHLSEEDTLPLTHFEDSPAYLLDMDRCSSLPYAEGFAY
Chain of ELF4 (Q99607 whole entry): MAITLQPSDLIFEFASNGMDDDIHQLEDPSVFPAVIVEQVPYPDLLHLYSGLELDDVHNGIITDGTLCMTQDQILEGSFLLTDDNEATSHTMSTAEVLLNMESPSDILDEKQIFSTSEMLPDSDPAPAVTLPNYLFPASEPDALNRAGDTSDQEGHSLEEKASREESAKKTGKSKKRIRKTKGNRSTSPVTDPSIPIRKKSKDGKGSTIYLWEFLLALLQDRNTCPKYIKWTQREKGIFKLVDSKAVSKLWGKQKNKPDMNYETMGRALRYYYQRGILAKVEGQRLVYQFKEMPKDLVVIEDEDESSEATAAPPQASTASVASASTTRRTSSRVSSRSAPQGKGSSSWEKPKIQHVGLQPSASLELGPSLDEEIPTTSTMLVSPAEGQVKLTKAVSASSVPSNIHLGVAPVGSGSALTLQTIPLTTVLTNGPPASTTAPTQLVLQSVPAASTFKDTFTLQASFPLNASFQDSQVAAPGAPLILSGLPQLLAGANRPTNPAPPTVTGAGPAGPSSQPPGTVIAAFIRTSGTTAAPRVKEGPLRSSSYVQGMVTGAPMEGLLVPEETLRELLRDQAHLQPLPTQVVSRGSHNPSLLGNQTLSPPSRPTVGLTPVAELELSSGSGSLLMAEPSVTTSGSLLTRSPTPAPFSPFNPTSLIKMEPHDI
Chain of CRX (O43186 whole entry): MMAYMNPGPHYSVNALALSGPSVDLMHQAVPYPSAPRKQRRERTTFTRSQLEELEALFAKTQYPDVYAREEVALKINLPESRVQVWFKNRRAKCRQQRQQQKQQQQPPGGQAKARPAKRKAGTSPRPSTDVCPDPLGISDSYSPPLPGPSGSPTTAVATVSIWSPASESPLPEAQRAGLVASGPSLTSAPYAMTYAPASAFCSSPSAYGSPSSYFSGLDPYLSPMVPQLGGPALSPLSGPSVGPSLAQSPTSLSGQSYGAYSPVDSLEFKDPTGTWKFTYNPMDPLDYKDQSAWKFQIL
Chain of HSF1 (Q00613 whole entry): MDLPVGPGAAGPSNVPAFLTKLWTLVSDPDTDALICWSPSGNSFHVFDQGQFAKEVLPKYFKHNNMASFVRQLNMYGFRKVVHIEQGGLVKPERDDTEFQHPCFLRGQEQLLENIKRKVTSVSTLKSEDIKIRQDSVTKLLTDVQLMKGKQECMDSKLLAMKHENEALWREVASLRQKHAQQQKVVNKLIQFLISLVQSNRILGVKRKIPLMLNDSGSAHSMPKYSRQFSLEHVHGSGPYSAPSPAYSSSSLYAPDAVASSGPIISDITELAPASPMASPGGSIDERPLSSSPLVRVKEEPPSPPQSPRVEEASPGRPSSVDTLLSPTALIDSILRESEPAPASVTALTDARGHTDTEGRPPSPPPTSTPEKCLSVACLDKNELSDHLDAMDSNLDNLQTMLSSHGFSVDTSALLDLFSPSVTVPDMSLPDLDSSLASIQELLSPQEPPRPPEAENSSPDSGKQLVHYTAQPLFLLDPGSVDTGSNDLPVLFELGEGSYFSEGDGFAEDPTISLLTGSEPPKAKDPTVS

AACACA
binding signal (FLI1): 1.32 fold enrichment (6-mer frequency, TF over GST control) | binding signal (ELK1): 1.32 fold enrichment (6-mer frequency, TF over GST control) | binding signal (GABPA): 1.33 fold enrichment (6-mer frequency, TF over GST control) | binding signal (ERG): 1.32 fold enrichment (6-mer frequency, TF over GST control) | binding signal (ELF1): 1.39 fold enrichment (6-mer frequency, TF over GST control) | binding signal (EHF): 1.38 fold enrichment (6-mer frequency, TF over GST control) | binding signal (SPI1): 1.27 fold enrichment (6-mer frequency, TF over GST control) | binding signal (SPIB): 1.35 fold enrichment (6-mer frequency, TF over GST control) | binding signal (ELK3): 1.26 fold enrichment (6-mer frequency, TF over GST control) | binding signal (FEV): 1.31 fold enrichment (6-mer frequency, TF over GST control) | binding signal (ETV5): 1.33 fold enrichment (6-mer frequency, TF over GST control) | binding signal (HSF1): 1.13 fold enrichment (6-mer frequency, TF over GST control) | binding signal (SPIC): 1.33 fold enrichment (6-mer frequency, TF over GST control) | binding signal (ELF4): 1.32 fold enrichment (6-mer frequency, TF over GST control) | binding signal (ELK4): 1.42 fold enrichment (6-mer frequency, TF over GST control) | binding signal (ETV2): 1.49 fold enrichment (6-mer frequency, TF over GST control) | binding signal (ELF3): 1.26 fold enrichment (6-mer frequency, TF over GST control) | binding signal (CRX): 1.1 fold enrichment (6-mer frequency, TF over GST control) | binding signal (ETV1): 1.27 fold enrichment (6-mer frequency, TF over GST control)
